Source: PubChem BioAssay (NCATS)
Inconclusive results are not listed. Active and inactive are the calls of the source. Calls come from the whole dose curve; as a rule, active = well fitted cell-killing curve with a large enough effect; inconclusive = small, poorly fitted or top-dose-only effect; inactive = flat fitted curve, though single readings scatter.

Assay: qHTS of pediatric cancer cell lines to identify multiple opportunities for drug repurposing: Primary screen for BT-37 cells (AID 1347094);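 for activity change, negative = cytotoxic: plate controls were DMSO for no effect and bortezomib for full effect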
Conditions: BT-37 viability, CellTiter-Glo luminescence, 48 h; series mostly up to 57.3 µM; activity change, negative = cytotoxic: at the top concentration
Procedure, shortened: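 Viability was measured as metabolically active cells after 48 hours of treatment, read by CellTiter-Glo luminescence. Compounds were tested at multiple final concentrations, giving concentration-response curves.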
Potency is the fitted concentration of half-maximal effect.

SMILES	activity change, negative = cytotoxic	Potency
CC(C)NC(=O)c1ccc(C=O)cc1	6.66% (inactive)	
CC(C)OC(=O)c1cc2c(OCC(O)CNC(C)(C)C)cccc2[nH]1 (stereo not given)	-8.15% (inactive)	
CCN1CCN(C(=O)N[C@@H](C(=O)N[C@@H]2C(=O)N3[C@@H]2SC(C)(C)[C@H]3C(=O)O)c2ccccc2)C(=O)C1=O	11.4% (inactive)	
CN(C)C(=O)CNC(=O)Cc1ccccc1	0.215% (inactive)	
Cc1sccc1Br	5.6% (inactive)	
COc1ccc(/C(C)=C/C(=O)O)c(OC)c1	18.8% (inactive)	
Cc1cc(CCCOc2c(C)cc(-c3noc(C(F)(F)F)n3)cc2C)on1	-4.85% (inactive)	
CCc1cccc2c(CCO)c[nH]c12	13.5% (inactive)	
CC(C)C(C)(C)C(C)(C)C(C)(C)S	14.5% [at 116 µM] (inactive)	
COc1ccc2c(c1)CCCC2=O	19% (inactive)	
Cc1cc(OCCOCC[N+](C)(C)Cc2ccccc2)ccc1C(C)(C)CC(C)(C)C		1 nM (active)
OCc1c[nH]c2ccccc12	-17.1% [at 116 µM] (inactive)	
CCn1ccc(NS(=O)(=O)c2ccc(N)cc2)nc1=O	13.2% (inactive)	
COc1cc(OC)nc(O[C@H](C(=O)O)C(OC)(c2ccccc2)c2ccccc2)n1	-36.3% (inactive)	
Cc1cccc(OCC(O)CNC(C)(C)C)c1C (stereo not given)	-1.35% (inactive)	
Cc1cc(O)c2c(O)c3c(O)cccc3cc2c1	6.57% (inactive)	
Fc1ccc(C(c2ccc(F)cc2)N2CCNCC2)cc1	3.72% (inactive)	
CC(CC(C#N)(c1ccccc1)C(C)C)N(C)C (stereo not given)	7.73% (inactive)	
Cc1oc(-c2ccccc2)nc1CCC(=O)c1ccc(CC2SC(=O)NC2=O)cc1 (stereo not given)	8.7% (inactive)	
CC(NN)c1ccccc1 (stereo not given)	5.56% [at 20.1 µM] (inactive)	
Cn1c(=O)c2c(ncn2CC(=O)O)n(C)c1=O	9.71% (inactive)	
Cc1ccc(C(C)OC(=O)C2(C)CCC(C(=O)O)C2(C)C)cc1 (stereo not given)	15.2% (inactive)	
Cc1ccc(CCn2c3c(c4cc(Cl)ccc42)CN(C)CC3)cn1	-16.6% (inactive)	
C[C@@]12CCC[C@H]1[C@@H]1CC[C@H]3C[C@@H](O)CC[C@]3(C)[C@H]1CC2	3.02% (inactive)	
CC[N+]1(CC)CCC(=C(c2ccccc2)c2ccccc2)C1C (stereo not given)	-14.9% (inactive)	
COc1ccc2cc(C=O)ccc2c1	8.89% (inactive)	
C/C(=C(/OCCOc1ccc(Cl)cc1)c1ccc(Cl)cc1Cl)n1ccnc1	-6.91% (inactive)	
COc1cc(C(=O)OC(COCCC(C)C)CN2CCOCC2)cc(OC)c1OC (stereo not given)	4.53% (inactive)	
CC(=O)O[C@@H]1C(=O)O[C@@H]2[C@H]1OC(=O)[C@@H]2OC(C)=O	-18.1% (inactive)	
CC1CCCCN1CCCOC(=O)c1ccc(OC2CCCCC2)cc1 (stereo not given)	-16.5% (inactive)	
